Rpn11 block = inhibitors of human proteasome Rpn11; O00487; AID 588493; inhibition, % at 20 µM; human 26S proteasome, Ub4-pepOG fluorescence polarization; 20S core pre-blocked with epoxomicin; 360,000 tested, 0.59% active;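 active means inhibition at 20 µM, scaled to each plate's controls, above about 33%, limit read from the data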
TPT1 inhibitor = inhibitors of Candida albicans tRNA 2'-phosphotransferase TPT1; 300,000 tested, 0.81% active; AID 1962; recombinant caTPT1, FP RNA substrate dephosphorylation; inhibition, % at 5 µM;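 active means inhibition above the mean of all tested compounds plus 3 SD, set per screening campaign, cut at about 24% in these data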;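 further: plate controls were DMSO alone for no effect and ferristatin control at 100 nM for full effect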
IDE inh = inhibits human insulin-degrading enzyme in HEK cells; FAbetaB cleavage, fluorescence polarization; inhibition, % at 5.59 µM; 320,000 tested, 0.41% active;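 active means percent inhibition above the average of all tested compounds plus 3 SD, set per screening campaign, cut at about 16% in these data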;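 further: IDE supplied by intact live HEK cells; FP after avidin binding of uncleaved biotin substrate so inhibition keeps polarization high; 0% = DMSO wells and 100% = 60 µM reference IDE inhibitor Ii1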
Rin1 Abl inh = blocks binding of human Rin1 to Abl. P00519+Q13671. TR-FRET Rin1/Abl binding, biochemical. inhibition, % at 7.35 µM. 360,000 tested, 0.4% active; in the data active means inhibition above about 5%, passing the limit was not always enough
IDE cell activ = IDE (human) activation, cell-based. activation, % at 5.96 µM. P14735. HEK cells, FAbeta-B cleavage, fluorescence polarization; 0% vehicle, 100% cell-free pure enzyme wells. 340,000 tested, 0.073% active. AID 493087;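 active means activation above the mean of all tested compounds plus 3 SD, set per screening campaign, cut at about 17% in these data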
Calb FLC = C. albicans growth modulation with fluconazole. C. albicans CaCi-2 (fluconazole-resistant clinical isolate) + fluconazole, Alamar Blue growth, 48 h. growth inhibition, % (concentration not given with the values). 300,000 tested, 0.57% active. AID 1979;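 active means growth inhibition above about 58% in most replicates, limit read from the data, passing the limit was not always enough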;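 further: all wells also contain fluconazole at 8 µg/ml as a sub-toxic cotreatment; 0% = median of DMSO wells and 100% = median of geldanamycin control wells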
Rpn11 inh conf = Rpn11 inhibition confirmation, single concentration | purified human 26S proteasome, Ub4-pepOG fluorescence polarization; proteasome pretreated with epoxomicin | inhibition, % at 20 µM | shares compounds with Rpn11 block | AID 602318 | 1,900 tested, 29% active
MMP-2 inh = blocks human MMP-2, flagging nonselective RPN11 hits | shares compounds with Rpn11 block | recombinant MMP-2, FRET peptide cleavage fluorescence | inhibition, % at 20 µM | 1,900 tested, 4% active | AID 602330;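 further: human MMP-2 activated beforehand with APMA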
Thrombin FP = counter-screen for RPN11 inhibitors: inhibition of bovine thrombin; shares compounds with Rpn11 block; bovine thrombin cleavage of Ub4-pepOG, fluorescence polarization; inhibition, % at 20 µM; 1,900 tested, 13% active; AID 602333;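 active means mean inhibition at least 40% at 20 µM, or signal 3 deviations below plate average, so some actives read negative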;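 further: plate controls were thrombin with DMSO for no effect and buffer wells lacking thrombin for full effect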
Active calls of the source: *. A selection: hits, their analogues and other compounds. The true share with any hit is near 2.3%. Unless noted, no stated cut-off is given here; in the data, active means inhibition above about 40%; inactive means the rest.

For COc1ccc(OC)c(C(=O)COC(=O)c2cccnc2SC)c1 the results were Rpn11 block -2.5, Rin1 Abl inh -1.6 and IDE cell activ 4.9.
For COc1ccc(NC(=O)CCNC(=O)C2CCN(S(=O)(=O)c3ccccc3)CC2)cc1OC the results were Rpn11 block -5.0 and Rin1 Abl inh -2.5.
NS(=O)(=O)c1ccc(NC(=O)Nc2ccccc2)cc1 was read as Rpn11 block 41.4*, TPT1 inhibitor -3.7, IDE inh -1.7, Rin1 Abl inh -3.7, IDE cell activ 2.8, Calb FLC 6.5, Rpn11 inh conf -14.2, MMP-2 inh -11.4 and Thrombin FP -30.9.
`N#CC(C#N)=C1C=C2C=C(N3CCCCC3)CCC2CC1` (stereo not drawn) gave TPT1 inhibitor 2.9 and IDE inh -30.4.
Screening C/C(=N\NC(=O)c1ccccc1O)C1CC1 returned Rpn11 block -5.8, TPT1 inhibitor -0.1, IDE inh -2.1, Rin1 Abl inh 1.8, IDE cell activ 3.5 and Calb FLC 7.7.
Screening O=C(Nc1ccc(S(=O)(=O)Nc2nccs2)cc1)c1ccncc1 returned Rpn11 block 3.6 and Rin1 Abl inh 4.4.
Screening CCOc1ccc(NC(=O)CN(C)C(=O)c2cc(S(=O)(=O)N3CCCCC3)ccc2Cl)cc1OCC returned Rpn11 block -2.7, TPT1 inhibitor -2.6, IDE inh 4.2, Rin1 Abl inh 1.6, IDE cell activ 1.0 and Calb FLC -0.4.
CC1(C(=O)NS(=O)(=O)Cc2ccccc2)CCN1C(=O)CCc1ccccc1 (stereo not drawn) was read as Rpn11 block 1.0 and Rin1 Abl inh 2.1.
O=C(N/N=C/c1ccccn1)c1cc(-c2ccc3ccccc3c2)n[nH]1 was read as Rpn11 block 136.9*, TPT1 inhibitor 0.3, IDE inh 6.2, Rin1 Abl inh -2.2, IDE cell activ -1.7, Calb FLC inconclusive, Rpn11 inh conf 84.9*, MMP-2 inh -7.2 and Thrombin FP 57.5*.
Screening Cc1cc(-c2cc(C(=O)O)c3ccccc3n2)c(C)s1 returned Rpn11 block 36.0*, TPT1 inhibitor 0.6, IDE inh 2.5, Rin1 Abl inh 2.5, IDE cell activ 1.9, Calb FLC 80.4*, Rpn11 inh conf 3.1, MMP-2 inh -12.6 and Thrombin FP -0.1.
For NS(=O)(=O)c1ccc(NS(=O)(=O)c2ccc(NC(=O)c3ccc(-c4ccccc4)cc3)cc2)cc1 the results were Rpn11 block 119.3*, TPT1 inhibitor 7.8, IDE inh 35.9*, Rin1 Abl inh -5.5, IDE cell activ -23.4, Calb FLC 0.8, Rpn11 inh conf 109.3*, MMP-2 inh 32.4 and Thrombin FP 100.6*.
Screening N#Cc1cccc(NC(=O)CSc2sc3c(O)cc(=O)[nH]c3c2C#N)c1 returned Rpn11 block 55.4*, TPT1 inhibitor -0.4, IDE inh 1.9, Rin1 Abl inh 1.2, IDE cell activ 0.9, Calb FLC 16.1, Rpn11 inh conf -4.5, MMP-2 inh -22.3 and Thrombin FP -16.8.
`N#Cc1c(SCC(=O)Nc2nc3ccc(Br)cc3s2)sc2c(O)cc(=O)[nH]c12` gave Rpn11 block 104.7*, TPT1 inhibitor 8.1, IDE inh -2.5, Rin1 Abl inh 1.4, IDE cell activ -5.9, Calb FLC 16.1, Rpn11 inh conf 53.2*, MMP-2 inh 28.7 and Thrombin FP -5.3.
